Hits are enriched below; roughly 8.3% of the tested compounds scored in any of these assays.
Giardia kill: Giardia lamblia killing; Giardia lamblia trophozoite viability; 340,000 compounds, 0.15% hits; activity change, % at 7.66 µM, hits read low; in the data active means activity change below about -80%; inconclusive means between about -30% and that limit;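 further: parasites exposed to compound for two days anaerobically before the ATP read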
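Luminescent ATP signal served as the viability read-out, measured 15-30 min after adding ATP detection reagent to trophozoites that had been incubated with compounds for 48 hrs at 37 deg C anaerobically at 100 cells/well.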
Gal4-VP16 FLuc: inhibits Gal4-VP16 luciferase reporter, ROR gamma counter-screen; Drosophila S2 Gal4-VP16 UAS-luciferase, luminescence, 20 h; Potency, µM (doses to about 53.6 µM), most hits filed as inhibitors; 310,000 compounds, 3.5% hits; AID 2546;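 further: Gal4-VP16 expression switched on by copper sulfate through the metallothionein promoter; nearly all actives have a fitted effect of over 50% in size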
SW480 rereplic: inducers of DNA re-replication in SW480 colon cancer cells; SW480 DNA re-replication, Hoechst DNA content imaging, 48 h; Potency, µM (doses to about 46.1 µM), usual class: activators; 340,000 compounds, 1.8% hits; further: nearly all actives have a fitted effect of over 55% in size
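SW480 cells exposed to compounds for 48 hr at 37 C, 5% CO2, then Hoechst-stained 40 min. Nuclear DNA content imaged by fluorescence scanning (405 nm excitation, 500-530 nm emission); re-replication scored as increased high-intensity nuclei.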
Chronic BCR inh: inhibitors of chronic active B-cell receptor signaling; ABC-DLBCL IkBa-CBG/CBR reporter, luminescence ratio, 4 h; Potency, µM (top dose mostly 46.1 µM), usual class: inhibitors; 340,000 compounds, 0.05% hits; active means well fitted inhibition curve with a large enough effect in the signal ratio, with a control signal flat, not every such curve was filed as active; inconclusive means small, poorly fitted or top-dose-only effect, or effect the other way, or a change in a side signal; the % refers to the signal ratio
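Cell line TMD8 (human ABC DLBCL), stably expressing tet-inducible CBG68-IkBa fusion and CBR; IMDM/0.5% FBS; cpd up to 46 uM; dox induction, 4 h, 37C/5% CO2; dual luminescence; green/red ratio; MG132 control.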
MCF10A rerep: inducers of DNA re-replication in MCF 10A breast cells; Potency, µM (doses to about 46.1 µM), usual class: activators; 350,000 compounds, 2.9% hits; AID 624296; MCF 10A DNA re-replication, Hoechst nuclear intensity, 48 h; further: nearly all actives have a fitted effect of over 50% in size
RORgamma inh: blocks mouse ROR gamma transcriptional activity. Drosophila S2 Gal4-RORgamma UAS-luciferase reporter, 20 h. Potency, µM (doses to about 53.6 µM), usual class: inhibitors. 310,000 compounds, 5.4% hits. AID 2551; further: nearly all actives have a fitted effect of over 60% in size
Target sequence (P51450 whole entry, looked up, the tested form may be a part): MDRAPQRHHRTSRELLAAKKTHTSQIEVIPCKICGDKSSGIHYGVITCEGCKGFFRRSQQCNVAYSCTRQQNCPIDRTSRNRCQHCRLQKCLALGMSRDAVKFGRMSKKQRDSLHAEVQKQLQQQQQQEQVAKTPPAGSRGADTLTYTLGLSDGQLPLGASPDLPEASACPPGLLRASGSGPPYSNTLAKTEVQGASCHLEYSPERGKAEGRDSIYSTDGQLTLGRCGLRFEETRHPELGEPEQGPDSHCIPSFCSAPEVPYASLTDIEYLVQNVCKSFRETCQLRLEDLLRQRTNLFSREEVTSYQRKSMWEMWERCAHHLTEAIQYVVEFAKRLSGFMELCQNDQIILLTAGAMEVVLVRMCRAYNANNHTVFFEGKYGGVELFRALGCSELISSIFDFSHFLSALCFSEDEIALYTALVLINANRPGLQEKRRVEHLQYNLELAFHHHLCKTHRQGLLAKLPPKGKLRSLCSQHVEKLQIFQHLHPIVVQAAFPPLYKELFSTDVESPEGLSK
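Using a luciferase readout, inhibitors were identified by reduced reporter activity in Drosophila cells coexpressing a copper-inducible Gal4–ROR gamma fusion and UAS-driven Photinus luciferase, incubated 20 hr after 700 uM copper sulfate.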
Of the large screens only hits and unclear results are named; the others gave an inactive call. Unless noted, the call rests on the fitted dose curve; in most records, active means well fitted curve in the direction sought with a large enough effect; inconclusive means small, poorly fitted or top-dose-only effect, or another doubt; inactive means no such curve, though single readings can be large; an effect the other way counts as inactive or inconclusive.

COc1ccccc1/C=C/C=N/NC(=O)c1cc(-c2ccc(C)o2)[nH]n1	Gal4-VP16 FLuc inconclusive, SW480 rereplic inconclusive, Chronic BCR inh inconclusive, MCF10A rerep inconclusive, RORgamma inh 12.6µM
O=[N+]([O-])c1ccc(Oc2cccnc2)c([N+](=O)[O-])c1	SW480 rereplic inconclusive, MCF10A rerep 5.8µM (no result: Gal4-VP16 FLuc, Chronic BCR inh, RORgamma inh)
CCN(CC(=O)Nc1ccc(OC)c(OC)c1)CC(=O)Nc1ccccc1C(F)(F)F	none
O=C(N/N=C/c1ccccn1)c1ccc(NC(=O)c2ccccc2Cl)cc1	SW480 rereplic inconclusive, Chronic BCR inh inconclusive
CSc1ccccc1C(=O)Nc1nc2ccccc2c(=O)[nH]1	Gal4-VP16 FLuc inconclusive, Chronic BCR inh inconclusive
COCC1CCN(Cc2cn(C)nc2-c2cccc(Cl)c2)C1 (centres undefined)	none
CSCCC1NC(=O)N(CC(=O)Nc2ccc(Br)cc2Br)C1=O (centres undefined)	none
Cc1cc(Cn2nc(C(=O)NCc3cccs3)cc2-c2ccccc2)on1	none (no result: Gal4-VP16 FLuc, RORgamma inh)
CCOC(=O)c1c(C)[nH]c(C)c1S(=O)(=O)N(C)CC(=O)N(C)Cc1ccccc1	Gal4-VP16 FLuc inconclusive
CC(=O)c1cc(-c2ccc(F)cc2)n(CCC(=O)Nc2nc3c(C)cccc3s2)c1C	none (no result: Giardia kill, Gal4-VP16 FLuc, SW480 rereplic, MCF10A rerep, RORgamma inh)
O=C(c1cccc(S(=O)(=O)Nc2ccc(Br)cc2)c1)N1CCC1	none
COc1ccc(CNC(=O)Cn2nc(C)n3cccc3c2=O)cc1	Giardia kill inconclusive
CCN1C[C@@H]2[C@@H]3C(=O)N(Cc4ccccc4)C(=O)[C@@H]3[C@](CC)(C1=O)N2C(=O)c1ccccc1	none (no result: Gal4-VP16 FLuc, Chronic BCR inh, RORgamma inh)
CCOC(=O)c1ccc(NC(=O)c2cccc3c2C(=O)N(CC2CCCO2)C3)cc1 (centres undefined)	Chronic BCR inh inconclusive
O=C(CNC(=O)c1ccccc1Br)N/N=C/c1ccco1	none
CCC(C)N(C)Cc1cccc(C2(O)CCN(S(=O)(=O)c3ccc(F)c(C)c3)CC2)c1 (centres undefined)	SW480 rereplic inconclusive, MCF10A rerep 15µM
CC(C)N=c1c([N+](=O)[O-])nn(C)n1O	Giardia kill inconclusive, SW480 rereplic inconclusive, MCF10A rerep 0.73µM, RORgamma inh inconclusive
N#C/C(=C\c1ccc(C(=O)O)cc1)c1ccccn1	Gal4-VP16 FLuc inconclusive
CCNC(=S)Nc1cc(OC)c(NC(=O)c2ccco2)cc1OC	Chronic BCR inh inconclusive, RORgamma inh 13µM
COc1ccc(-c2cc(C(=O)N/N=C/c3cccnc3)c3cc(C)cc(C)c3n2)cc1	Gal4-VP16 FLuc inconclusive, SW480 rereplic inconclusive, MCF10A rerep 16.4µM
C/C(=N\Nc1cccc(Cl)c1)c1ccncc1	none
COc1ccc(NC(=S)c2ccncc2)cc1	SW480 rereplic inconclusive
CCCCn1c(-c2cccnc2)n[nH]c1=S	RORgamma inh inconclusive
Cc1c(Cl)cccc1NC(=O)NC1CCCCC1	Chronic BCR inh inconclusive
CCN(Cc1ccccc1)S(=O)(=O)c1ccc(C(=O)N(CCCN(C)C)c2nc3cc(C)cc(C)c3s2)cc1	Chronic BCR inh inconclusive, MCF10A rerep 23µM (no result: Gal4-VP16 FLuc, RORgamma inh)
COc1cc(OC)cc(C(=O)NNc2nc3cc4c(cc3s2)OCO4)c1	Gal4-VP16 FLuc 13µM, RORgamma inh 4.5µM
Cc1cc(C)nc(N/N=C/c2ccccc2OCc2ccc([N+](=O)[O-])cc2)n1	Gal4-VP16 FLuc inconclusive, Chronic BCR inh inconclusive, RORgamma inh 14.1µM
Cc1cc(NC(=O)c2noc3c2CCc2ccccc2-3)no1	none
CC(=O)c1sc(NC(=O)CCS(=O)(=O)c2ccc(Cl)cc2)nc1C	SW480 rereplic inconclusive, Chronic BCR inh inconclusive, MCF10A rerep 7.3µM (no result: Gal4-VP16 FLuc, RORgamma inh)
CC1=C[C@@H](O)CC(C)(C)[C@@H]1/C=C/C(C)=C/C=C/C(C)=C/C=C/C=C(C)/C=C/C=C(C)/C=C/C1=C(C)C[C@H](O)CC1(C)C	SW480 rereplic inconclusive, MCF10A rerep 30µM (no result: Giardia kill, Chronic BCR inh)
Cc1cc(N2CCCC2)nc2ccc(NC(=S)NCCCN3CCC(C)CC3)cc12	SW480 rereplic inconclusive, MCF10A rerep 18µM
O=C(Nc1ccc(S(=O)(=O)Nc2nccs2)cc1)C1=NN(c2ccccc2)C(=O)CC1	Chronic BCR inh inconclusive
CCOC(=O)c1c(C)oc2c1C(=O)c1ccccc1C2=O	Giardia kill -81.4, SW480 rereplic 3.66µM, RORgamma inh inconclusive
CCOC(=O)c1c(C)[nH]c(C(=O)OCC(=O)NC2(C#N)CCCCC2)c1C	none (no result: Gal4-VP16 FLuc, RORgamma inh)
CCCNC(=O)C(Cc1ccc(F)cc1)NC(=O)c1ccc(C#N)cc1 (centres undefined)	none (no result: Gal4-VP16 FLuc, RORgamma inh)
O=C(O)c1ccccc1OCCN1CCCC1=O	none
CCOC(=O)c1ccc(Oc2cc(C)nc(SC)n2)cc1	SW480 rereplic 6.5µM, MCF10A rerep 1.8µM
Cc1ccc([N+](=O)[O-])cc1N=C(c1cccc(Br)c1)N1CCOCC1	RORgamma inh inconclusive
CCN(CC)c1ccc(/C=N/N=C(c2ccccc2)c2ccccc2)c(O)c1	Gal4-VP16 FLuc 20µM, SW480 rereplic 23µM, MCF10A rerep inconclusive, RORgamma inh inconclusive
COCC(C)N=C1NN=C(c2ccc(NC(C)=O)cc2)CS1 (centres undefined)	SW480 rereplic inconclusive, MCF10A rerep 5.8µM, RORgamma inh inconclusive
O=[N+]([O-])c1ccc(-c2ccc(/C=N/O)o2)cc1	none
Cc1ccc(Cl)cc1-c1ccc(C=Nc2ccc(N3CCOCC3)cc2)o1	none
S=C(NCc1ccc(Cl)cc1)NCc1ccccn1	Gal4-VP16 FLuc inconclusive, RORgamma inh 16µM
COc1cccc(NC(=O)C(Cc2ccccc2)n2cccc2)c1 (centres undefined)	Chronic BCR inh inconclusive
Cc1occc(=O)c1OC(=O)Nc1ccc(Cl)c(Cl)c1	Gal4-VP16 FLuc inconclusive, Chronic BCR inh inconclusive, MCF10A rerep 18µM, RORgamma inh inconclusive
COCCNc1nc(-c2ccc(OC)cc2)c(-c2ccc(OC)cc2)s1	MCF10A rerep inconclusive, RORgamma inh 11µM
CCn1c(SCC(=O)Nc2ccc(C(C)=O)cc2)nc2nc3c(cc2c1=O)CCCC3	Gal4-VP16 FLuc inconclusive, Chronic BCR inh inconclusive, MCF10A rerep inconclusive, RORgamma inh inconclusive
CCC1CCCCN1CCCNC(=O)Cn1ncc2c(C)n(Cc3ccccc3Cl)c(C)c2c1=O (centres undefined)	Chronic BCR inh inconclusive
CCOc1ccccc1N1CCN(C(=O)NCc2ccc(F)cc2)CC1	SW480 rereplic inconclusive, MCF10A rerep inconclusive
COc1cccc(-c2nnc(NC(=O)c3ccc(S(=O)(=O)N4CC(C)OC(C)C4)cc3)o2)c1 (centres undefined)	Gal4-VP16 FLuc 1µM, SW480 rereplic inconclusive, Chronic BCR inh inconclusive, MCF10A rerep inconclusive, RORgamma inh 0.562µM
